Our source for the outcome values is PubChem BioAssay (NCATS).

Inconclusive results are not listed. The source made the active and inactive calls. Calls follow the shape of the dose curve; as a rule, active = well fitted curve in the direction sought with a large enough effect; inconclusive = small, poorly fitted or top-dose-only effect, or another doubt; inactive = no such curve, though single readings can be large; an effect the other way counts as inactive or inconclusive.

Sequence of Nuclear receptor subfamily 1 group I member 2 (Homo sapiens) (O75469 whole entry, looked up): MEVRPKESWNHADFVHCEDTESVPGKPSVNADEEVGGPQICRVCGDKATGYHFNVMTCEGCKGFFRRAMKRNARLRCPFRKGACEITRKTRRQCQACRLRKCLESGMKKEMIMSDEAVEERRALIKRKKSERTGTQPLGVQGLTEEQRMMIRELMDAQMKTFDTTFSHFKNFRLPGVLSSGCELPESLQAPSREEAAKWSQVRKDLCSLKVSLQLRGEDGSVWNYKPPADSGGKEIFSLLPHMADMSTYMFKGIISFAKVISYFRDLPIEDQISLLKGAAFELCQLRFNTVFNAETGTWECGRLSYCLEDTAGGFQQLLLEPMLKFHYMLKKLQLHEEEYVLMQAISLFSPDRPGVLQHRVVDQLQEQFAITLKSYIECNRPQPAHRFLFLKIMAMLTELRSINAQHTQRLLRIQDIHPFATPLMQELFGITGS

Test system in one test: not listed separately
Description: Dual reporter qHTS for agonist of Pregnane X Receptor (hPXR) against the NCATS DSHEA and TCM libraries: Fluorescence readout (AID 1920058). To be noted: PXR dual reporter cells; series mostly up to 40 µM. In short, it runs like this:
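hPXR-Luc HepG2 cells, 2000/well in charcoal-stripped serum, attached 5 h, dosed for ~24 h at 37 °C. Fluorescence read is CellTiter-Fluor viability (Ex/Em 405/540 nm); rifampicin positive, tetraoctyl ammonium bromide (92 µM) cytotoxicity controls.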
For `CC1=CCC(C(C)(C)O)CC1` (stereo unspecified), the result was inactive.

For the compound `Oc1cc(O)c2c(c1)OC(c1ccc(O)c(O)c1)C(O)C2` (stereo unspecified), the compound was classed as inactive.

Take `CC1=C(/C=C/C(C)=C/C=C/C(C)=C/C=C/C=C(C)/C=C/C=C(C)/C=C/C2=C(C)CCCC2(C)C)C(C)(C)CCC1`: the compound was classed as inactive.

`CCCCCCCC(=O)O`: the result was inactive.

`CC1=C(/C=C/C(C)=C/C=C/C(C)=C/CO)C(C)(C)CCC1`: the call was inactive.

In the case of `Cc1c(C)c2c(c(C)c1O)CC[C@@](C)(CCC[C@H](C)CCC[C@H](C)CCCC(C)C)O2`, the compound was called inactive.

For the compound `C[C@H]1[C@H](C)CC[C@]2(C(=O)O)CC[C@]3(C)C(=CC[C@@H]4[C@@]5(C)C[C@@H](O)[C@H](O)[C@@](C)(CO)[C@@H]5CC[C@]43C)[C@H]12`, the call was inactive.

Another test addresses Nuclear receptor subfamily 1 group I member 2 (Homo sapiens) (UniProt O75469). Description: Dual reporter qHTS for agonist of Pregnane X Receptor (hPXR) against the NCATS DSHEA and TCM libraries: Luminescence readout (AID 1920059). To be noted: hPXR dual reporter cells, luciferase luminescence agonist; series mostly up to 40 µM. In short, it runs like this:
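hPXR-Luc HepG2 cells, 2000/well in 5% charcoal-stripped FBS medium, attached 5 h, then exposed 24 h at 37C to compounds. Viability by CellTiter-Fluor, then luciferase luminescence with ONE-Glo.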
On the technique in general: Quantitative high-throughput screening tests each substance at several concentrations.
For the compound `CC1=CCC(C(C)(C)O)CC1` (stereo unspecified), the call was inactive.

As for `Oc1cc(O)c2c(c1)OC(c1ccc(O)c(O)c1)C(O)C2` (stereo unspecified), the compound was called inactive.

As to `CC1=C(/C=C/C(C)=C/C=C/C(C)=C/C=C/C=C(C)/C=C/C=C(C)/C=C/C2=C(C)CCCC2(C)C)C(C)(C)CCC1`, the call was inactive.

On to `CCCCCCCC(=O)O`, for which the compound was called inactive.

In the case of `Cc1c(C)c2c(c(C)c1O)CC[C@@](C)(CCC[C@H](C)CCC[C@H](C)CCCC(C)C)O2`, the call was inactive.

Turning to `C[C@H]1[C@H](C)CC[C@]2(C(=O)O)CC[C@]3(C)C(=CC[C@@H]4[C@@]5(C)C[C@@H](O)[C@H](O)[C@@](C)(CO)[C@@H]5CC[C@]43C)[C@H]12`, the outcome was inactive.

Another test shares this target. The experiment in a line: Dual reporter qHTS for antagonist of Pregnane X Receptor (hPXR) against the NCATS DSHEA and TCM libraries: Luminescence Readout (AID 1920060).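 Also: HepG2 cells carrying hPXR luciferase reporter stimulated with rifampicin at 2 µM.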 Particulars: hPXR dual reporter cells, luciferase luminescence, antagonist mode; series mostly up to 40 µM. In short, it runs like this:
(§1)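 hPXR-Luc HepG2 cells exposed 24 h at 37 C to compounds with 2 uM rifampicin in antagonist mode; luciferase luminescence measured by ONE-Glo, with CellTiter-Fluor viability read beforehand.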
On to `CC1=CCC(C(C)(C)O)CC1` (stereo unspecified), for which the compound was called inactive.

Regarding `CC1=C(/C=C/C(C)=C/C=C/C(C)=C/C=C/C=C(C)/C=C/C=C(C)/C=C/C2=C(C)CCCC2(C)C)C(C)(C)CCC1`, the result was inactive.

Consider `CCCCCCCC(=O)O`, for which the call was inactive.

Consider `CC1=C(/C=C/C(C)=C/C=C/C(C)=C/CO)C(C)(C)CCC1`, for which the outcome was inactive.

As for `Cc1c(C)c2c(c(C)c1O)CC[C@@](C)(CCC[C@H](C)CCC[C@H](C)CCCC(C)C)O2`, the compound was called inactive.

On to `C[C@H]1[C@H](C)CC[C@]2(C(=O)O)CC[C@]3(C)C(=CC[C@@H]4[C@@]5(C)C[C@@H](O)[C@H](O)[C@@](C)(CO)[C@@H]5CC[C@]43C)[C@H]12`, for which the result was inactive.

Test system in the next test: not listed separately
The experiment in a line: Dual reporter qHTS for antagonist of Pregnane X Receptor (hPXR) against the NCATS DSHEA and TCM libraries: Fluorescence Readout (AID 1920061). Particulars: PXR dual reporter cells, antagonist mode; series mostly up to 40 µM. In short, it runs like this:
as §1
Consider `CC1=CCC(C(C)(C)O)CC1` (stereo unspecified), for which the call was inactive.

For `Oc1cc(O)c2c(c1)OC(c1ccc(O)c(O)c1)C(O)C2` (stereo unspecified), the result was inactive.

On to `CC1=C(/C=C/C(C)=C/C=C/C(C)=C/C=C/C=C(C)/C=C/C=C(C)/C=C/C2=C(C)CCCC2(C)C)C(C)(C)CCC1`, for which the outcome was inactive.

On to `CCCCCCCC(=O)O`, for which the compound was called inactive.

Turning to `CC1=C(/C=C/C(C)=C/C=C/C(C)=C/CO)C(C)(C)CCC1`, the result was inactive.

For the compound `Cc1c(C)c2c(c(C)c1O)CC[C@@](C)(CCC[C@H](C)CCC[C@H](C)CCCC(C)C)O2`, the outcome was inactive.

Regarding `C[C@H]1[C@H](C)CC[C@]2(C(=O)O)CC[C@]3(C)C(=CC[C@@H]4[C@@]5(C)C[C@@H](O)[C@H](O)[C@@](C)(CO)[C@@H]5CC[C@]43C)[C@H]12`, the result was inactive.
